Assay outcomes as filed in PubChem BioAssay.
KB-V1 MDR tox: qHTS assay for MDR1-selective chemotherapeutics: Primary screen using the drug-selected MDR subline cells KB-V1 | KB-V1 MDR cells viability, CellTiter-Glo, 72 h | Potency, µM (top dose mostly 46.1 µM), hits mostly cytotoxic | 400,000 compounds, 3.4% hits | AID 1347076, 2019; also: nearly all actives have a fitted effect of over 60% in size
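KB-V1 cells (P-gp-expressing MDR subline of KB-3-1) in phenol-red-free DMEM with 10% FBS were exposed to library compounds over a concentration series for 72 h at 37 degrees C. Viability read by CellTiter-Glo luminescence; concentration-effect curves fitted after normalization.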
KB-3-1 tox: qHTS assay for MDR1-selective chemotherapeutics: Primary screen using the parental adenocarcinoma cell KB-3-1; Potency, µM (series often up to 46.1 µM), actives largely listed as cytotoxic; KB-3-1 viability, CellTiter-Glo ATP luminescence, 72 h; 400,000 compounds, 1.4% hits; AID 1347075, 2019; also: nearly all actives have a fitted effect of over 60% in size
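Multi-concentration cytotoxicity screen in KB-3-1 cells grown in DMEM lacking phenol red with 10% FBS. After 72 h at 37 °C with compound, ATP-dependent luminescence was recorded.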
SW480 rerep: A quantitative high throughput screen for small molecules that induce DNA re-replication in SW480 colon adenocarcinoma cells | SW480 DNA re-replication, Hoechst DNA content imaging, 48 h | Potency, µM (series often up to 46.1 µM), most hits filed as activators | 340,000 compounds, 1.8% hits | AID 624297, 2012; also: nearly all actives have a fitted effect of over 55% in size
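250 cells/well; 23 nL cpd via pin tool; 48 hr, 37 C, 5% CO2; Hoechst 40 min; imager read of total nuclear intensity, ex 405/em 500-530 nm.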
MCF10A rerep: A quantitative high throughput screen for small molecules that induce DNA re-replication in MCF 10a normal breast cells; MCF 10A DNA re-replication, Hoechst nuclear intensity, 48 h; Potency, µM (top dose mostly 46.1 µM), hits mostly activators; 350,000 compounds, 2.9% hits; AID 624296, 2012; also: nearly all actives have a fitted effect of over 50% in size
DRD3 antagonist: qHTS of D3 Dopamine Receptor Antagonist: qHTS; D(3) dopamine receptor (Homo sapiens), P35462; D3R cells, DiscoveRx beta-arrestin luminescence, antagonist mode; hits give low values; max response, negative = inhibition, %; 360,000 compounds, 2.5% hits; AID 652054, 2013; in the data active = max response below about -50%; inconclusive = no clear call, values can overlap the other calls
Target sequence (P35462 whole entry, looked up): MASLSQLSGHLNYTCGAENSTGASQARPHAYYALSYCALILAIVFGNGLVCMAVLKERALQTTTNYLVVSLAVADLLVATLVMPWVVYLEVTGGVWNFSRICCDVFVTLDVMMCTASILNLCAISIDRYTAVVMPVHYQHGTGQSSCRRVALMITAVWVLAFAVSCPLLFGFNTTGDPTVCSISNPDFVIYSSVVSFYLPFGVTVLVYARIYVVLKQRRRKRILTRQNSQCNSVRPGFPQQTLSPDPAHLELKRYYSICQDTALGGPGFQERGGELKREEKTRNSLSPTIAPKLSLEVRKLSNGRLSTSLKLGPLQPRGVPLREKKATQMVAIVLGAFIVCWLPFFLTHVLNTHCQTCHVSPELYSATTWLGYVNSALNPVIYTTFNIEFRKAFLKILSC
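Cells plated overnight at 1500 cells/well, then exposed to library compounds with dopamine controls for 90 minutes at 37 degrees C. DiscoveRx reagent added for 30–60 minutes at room temperature; luminescence read, quantitative HTS format.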
DRD3 agonist: qHTS of D3 Dopamine Receptor Agonist: qHTS. max activation, %. 410,000 compounds, 0.58% hits. D3R DiscoveRx beta-arrestin cells, luminescence, 90 min. D(3) dopamine receptor (Homo sapiens), P35462; in the data active = max activation above about 30%
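Agonist mode: compounds and dopamine controls were applied to plated cells for 90 min at 37 degrees C after an overnight attachment at 1500 cells/well. Luminescent read-out followed 30 - 60 minutes at room temperature with DiscoveRx detection reagent.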
Hits are given with their value; - = inactive; ? = inconclusive; . = not tested or not shown; [ ] = another dose, or the depositor's remark. Compounds with a hit are over-represented: about 8.9% of the library has one in this group of screens. Unless noted, calls follow the shape of the dose curve; as a rule, active = well fitted curve in the direction sought with a large enough effect; inconclusive = small, poorly fitted or top-dose-only effect, or another doubt; inactive = no such curve, though single readings can be large; an effect the other way counts as inactive or inconclusive.

SMILES | KB-V1 MDR tox | KB-3-1 tox | SW480 rerep | MCF10A rerep | DRD3 antagonist | DRD3 agonist
Fc1ccc(-c2csc3ncnc(Cl)c23)cc1 | - | - | ? | ? | - | -
COc1ccc(/C=C/c2ccc3ccccc3[n+]2C)c(OC)c1OC | - | ? | . | . | . | .
CCCCNC(=S)Nc1ccc([N+](=O)[O-])cc1 | ? | ? | - | 18µM | - | -
OCC1(Cc2cccc(C(F)(F)F)c2)CCN(Cc2cc3ccccc3o2)CC1 | ? | ? | ? | 23µM | - | -
CCOc1ccccc1Nc1nc(-c2ccc(C)cc2)c(CC(=O)O)s1 | - | - | . | . | . | -
CCCCCCc1cc2cc(S(=O)(=O)c3ccc(C)cc3)c(=O)oc2cc1O | - | - | 18µM | ? | - | -
O=C(NCc1ccccc1Cl)NCc1ccccc1Cl | - | - | - | - | - | -
Cc1ccc(CNC(=O)C(C(C)C)N2Cc3ccccc3C2=O)cc1 (centres undefined) | . | . | . | . | . | -
Brc1ccc2c(c1)OCCOCCOCCOCCOCCOCCO2 | 6.51µM | - | - | - | - | -
Cc1ccc(-c2nnc3ccccc3c2C(=O)Nc2cccc(Cl)c2)cc1 | - | - | . | . | . | -
COc1ccccc1/C=C/CN1CCN(Cc2ccc(F)cc2)C(CCO)C1 (centres undefined) | - | - | - | - | -82 | -
Clc1ccccc1Cn1nc(-c2ccccc2)nc1-c1ccccc1 | 14.6µM | - | - | - | - | -
Cc1nn(-c2ccccc2)c(Cl)c1/C=C1\SC(=S)NC1=O | - | - | 21µM | 10µM | - | -
C=CCOc1ccc(C=CC(=O)c2c(O)c(OC)c(OC)c(OC)c2OC)cc1 | 5.8µM | ? | - | ? | - | -
O=C1/C(=C/c2c[nH]c3ccccc23)CCC/C1=C\c1c[nH]c2ccccc12 | ? | ? | ? | 21µM | - | -
CCCn1c(=O)c(C(=O)Nc2ccccc2)c(O)c2ccccc21 | 23.1µM | ? | - | - | - | -
CCn1nccc1C(=O)Nc1ccccc1OC | - | - | - | - | - | -
CC(=O)Nc1sc2c(c1-c1nc3ccccc3s1)CCN(C(C)C)C2 | ? | 7.31µM | 20.6µM | ? | -115.7 | -
O=C(NCC(c1ccco1)N1CCCC1)c1ccc(Cl)c(S(=O)(=O)N2CCc3ccccc32)c1 (centres undefined) | 1.64µM | 2.31µM | ? | ? | ? | -
N#Cc1c(-c2ccccc2)cc(-c2ccc3c(c2)OCO3)[nH]c1=O | ? | - | 18.4µM | ? | - | -
Cc1ccc(-n2c(SCC(=O)N3CCC(C)CC3)nc3c([nH]c4ccccc43)c2=O)cc1 | . | . | . | . | . | -
O=C(CCS(=O)(=O)c1cc(Br)cc2c1N(C(=O)C1CC1)CC2)N1CCN(c2cccc(C(F)(F)F)c2)CC1 | - | ? | . | . | . | -
Cc1nn(-c2ccccc2)c2nc(C3CC3)cc(C(=O)Nc3ccc(F)cc3)c12 | - | - | . | . | . | -
COc1cc(C2c3c(oc4ccccc4c3=O)C(=O)N2Cc2ccco2)ccc1O (centres undefined) | - | - | - | - | - | -
Cc1nc(N2CCN(C)CC2)c2c3c(sc2n1)CCCC3 | - | - | - | - | ? | -
SMILES | KB-V1 MDR tox | KB-3-1 tox | SW480 rerep | MCF10A rerep | DRD3 antagonist | DRD3 agonist
CCOC(=O)CNc1ccc(C(=O)OCC)cc1[N+](=O)[O-] | - | - | - | - | - | -
CCc1cccc(NS(=O)(=O)c2csc(C(N)=O)c2)c1 | - | - | - | ? | - | 32.6
O=C(c1cc2ccccc2o1)N1CCN(S(=O)(=O)c2cccs2)CC1 | - | - | - | - | -56 | -
O=C(COc1ccccc1-c1ccccc1)N/N=C/c1cccc2ccccc12 | 0.92µM | 1.3µM | ? | 0.461µM | - | -
COC(=O)C1=CN(Cc2cccs2)C=C(C(=O)OC)C1c1cccc(Cl)c1 | ? | - | ? | 7.3µM | - | -
Cc1ccc(OCC(=O)Nc2ccc3c(c2)nc2n3CCOC2)cc1 | - | - | - | - | - | -
COc1ccc2c(c1OC)C(=O)OC2CC(=O)O (centres undefined) | - | - | - | - | -54.5 | -
Cc1cc(C)c(S(=O)(=O)NCC2CCC(C(=O)NCCc3ccccc3)CC2)c(C)c1 (centres undefined) | - | - | . | . | . | -
COC(=O)c1ccc(-c2n[nH]c(=O)c3ccccc23)cc1 | - | - | - | - | - | -
Cc1ccc(NC(=O)C2CCCN(C(=O)c3cnn(-c4ccccc4)c3-n3cccc3)C2)cc1 (centres undefined) | ? | ? | . | . | . | -
O=C(CSc1nc(-c2ccccc2)ns1)N1CCOCC1 | - | - | - | - | - | -
CC(=O)N1CCN(c2ccc(Nc3ncnc4c3oc3ccccc34)cc2)CC1 | 21µM | ? | -[9.22 µM] | ? | -64 | -
COc1ccccc1C(CNC(=O)c1cccc(S(=O)(=O)N2CCCc3ccccc32)c1)N(C)C (centres undefined) | 5.8µM | - | - | - | - | -
COc1ccc(CCNC(=O)c2cccc(-n3cnnn3)c2)cc1 | - | - | - | - | - | -
COc1ccc(CC(=O)Nc2ccc3nc(Nc4ccc(OC)cc4)cc(C)c3c2)cc1 | - | ? | . | . | . | -
CCC(C)NC(=O)c1c(-c2ccccc2)c(-c2ccccc2)nn(C)c1=O (centres undefined) | . | . | . | . | . | -
O=C(Nc1cccc(C(F)(F)F)c1)N1CCC(c2nc(-c3ccc(F)cc3)no2)CC1 | 2.6µM | - | - | ? | - | -
CN1CCN(c2ccc(NC(=O)c3ccc(C(F)(F)F)cc3)cn2)CC1 | ? | - | - | - | - | -
CCc1ccc(N/C(SCc2ccccc2C)=C(/C#N)C(=O)NCc2ccco2)cc1 | - | ? | 3.7µM | -[0.0737 µM] | - | -
OCCC1CN(Cc2ccc(C(F)(F)F)cc2)CCN1Cc1ccccc1 (centres undefined) | ? | - | - | - | - | -
CN(CC(=O)Nc1ccccc1Br)C(=O)c1cccc(S(=O)(=O)N2CCc3ccccc32)c1 | 18.4µM | - | - | ? | - | -
COc1cccc(C(=O)Nc2c(C(=O)Nc3ccc(F)cc3)oc3ccccc23)c1OC | - | - | . | . | . | -
Cc1cc(C)c(C(=O)/C=C/c2cccc3ccccc23)c(=O)[nH]1 | 8.2µM | 6.5µM | 23µM | 16µM | ? | -
CCCCCCCCCCCCCCCC[n+]1ccc(CC(O)c2c(C)[nH]c3ccccc23)c2ccccc21 (centres undefined) | 16µM | 16µM | . | . | . | .
COCC(C)n1c(C)cc(C(=O)COC(=O)c2cc(=O)[nH]c3ccccc23)c1C (centres undefined) | 21µM | - | - | - | - | -
O=C(CSCC(=O)N1CCOCC1)Nc1nc(-c2ccccc2)cs1 | - | - | - | - | - | -
CC(C)CCOP(=O)(c1ccc(N(C)C)cc1)C(O)c1ccccc1F (centres undefined) | 15µM | - | - | - | - | -
CCOC(=O)C1=C(N)Oc2cc(O)ccc2C1c1cccc([N+](=O)[O-])c1 (centres undefined) | ? | ? | ? | 8.2µM | - | -
CC(=O)c1c(C)[nH]c(C(=O)OCCOc2ccccc2)c1C | 6.5µM | ? | - | - | - | -
